Our source for the inhibition values is ChEMBL document CHEMBL5606460, “ASAP - DENV-2 NS2B-NS3 protease fluorescence single point” (2024).

In all, about 2,000 compounds went through this assay and about 110 (5.5%) showed an effect of 50% or more. Many of the other results were omitted from the sample, so strong results are more common in it than they were.

The target in the assay is Genome polyprotein (dengue virus type 2) (UniProt P29990).
Setting [1] is: Thailand/16681/1984, Concentration 25.0 uM, Number of replicates 1.0.

One may read the inhibition as the relative decrease from the control value, in per cent. For `Cc1cc(CO)c2cccc(Cc3ccccc3C(=O)Nc3cc(C)on3)c2n1`, the inhibition (Thailand/16681/1984, Concentration 49.95 uM, Number of replicates 2.0, Standard deviation 1.5788782649320652 %) came out at 8.61% and the inhibition (Thailand/16681/1984, Concentration 99.9 uM, Number of replicates 2.0, Standard deviation 0.4297535440018178 %) came out at 25.7%.

As for `COc1ccc(-c2cc(NC(=O)C3CCN(c4ccc(C=O)cc4)CC3)[nH]n2)cc1`, the inhibition under setting [1] amounted to 0.343%.

`c1cnc2c(C3CCN(Cc4cscn4)CC3)c[nH]c2c1`: the inhibition by setting is: (Thailand/16681/1984, Concentration 49.5 uM, Number of replicates 2.0, Standard deviation 1.714470745737797 %) -3.42%; (Thailand/16681/1984, Concentration 99.01 uM, Number of replicates 2.0, Standard deviation 2.482934234636928 %) -3.54%; (Thailand/16681/1984, Concentration 198.0 uM, Number of replicates 2.0, Standard deviation 1.6201369950511377 %) -3.14%.

As for `C[C@@H](Cc1ccc(O)cc1)NC(=O)C1CCN(c2ccc(C=O)cc2)CC1`, under setting [1], the inhibition was 12.7%.

Consider `Cc1cc(CO)c2cccc(CC(=O)N3CC4(CCCOC4)C3)c2n1`, for which the inhibition is -6.59% (Thailand/16681/1984, Concentration 49.95 uM, Number of replicates 2.0, Standard deviation 0.772673116128399 %) and -6.27% (Thailand/16681/1984, Concentration 99.9 uM, Number of replicates 2.0, Standard deviation 1.1105448445025274 %).

As for `CC(C)(CO)NC(=O)c1cc(Cl)cc(NC(=O)c2cc(-c3ccc(Cl)cc3)n[nH]2)c1`, the inhibition is, setting by setting: (Thailand/16681/1984, Concentration 49.5 uM, Number of replicates 2.0, Standard deviation 0.12694171370832513 %) 1.06%; (Thailand/16681/1984, Concentration 99.01 uM, Number of replicates 2.0, Standard deviation 0.3683389265193805 %) 1.45%; (Thailand/16681/1984, Concentration 198.0 uM, Number of replicates 2.0, Standard deviation 0.21850629000727306 %) 2.52%.

Turning to `Cc1cc(CO)c2cccc(C[C@H](NC(=O)C(=O)c3ccco3)C(=O)O)c2n1`, the inhibition is 1.13% (Thailand/16681/1984, Concentration 49.95 uM, Number of replicates 2.0, Standard deviation 2.1984135254678594 %) and 5.56% (Thailand/16681/1984, Concentration 99.9 uM, Number of replicates 2.0, Standard deviation 0.8113996635889369 %).

On to `c1ccc2c(CN3CCC(c4c[nH]c5cccnc45)CC3)n[nH]c2c1`, for which the inhibition runs as follows: (Thailand/16681/1984, Concentration 49.5 uM, Number of replicates 2.0, Standard deviation 0.8795107409501791 %) 2.18%; (Thailand/16681/1984, Concentration 99.01 uM, Number of replicates 2.0, Standard deviation 0.8626664157680123 %) 3.05%; (Thailand/16681/1984, Concentration 198.0 uM, Number of replicates 2.0, Standard deviation 1.2603111418750788 %) 5.34%.

In the case of `Cc1cc(CO)c2cccc(C[C@H](NC(=O)C[C@H]3CCCN3)C(=O)O)c2n1`, the inhibition runs as follows: (Thailand/16681/1984, Concentration 49.95 uM, Number of replicates 2.0, Standard deviation 0.0013512279632592627 %) 3.5%; (Thailand/16681/1984, Concentration 99.9 uM, Number of replicates 2.0, Standard deviation 1.378906641613337 %) 9%.

Take `Cc1cnccc1NC(=O)c1cc(C2CCC2)n(C)c1C`: the inhibition by setting is: (Thailand/16681/1984, Concentration 49.5 uM, Number of replicates 2.0, Standard deviation 0.7067686370209446 %) 0.618%; (Thailand/16681/1984, Concentration 99.01 uM, Number of replicates 2.0, Standard deviation 0.7459418989288495 %) 1.95%; (Thailand/16681/1984, Concentration 198.0 uM, Number of replicates 2.0, Standard deviation 0.11875700646175207 %) 4.33%.

Consider `N#Cc1cccc(-c2nc3c(C(=O)Nc4ccncc4)cc(Cl)cc3[nH]2)c1`, for which the inhibition is 6.92% (Thailand/16681/1984, Concentration 99.5 uM, Number of replicates 2.0, Standard deviation 0.8007493235576281 %) and 36.2% (Thailand/16681/1984, Concentration 295.6 uM, Number of replicates 2.0, Standard deviation 3.318711635404566 %).

Regarding `N#Cc1cccc(-c2nc3c(C(=O)Nc4ccccc4)cc(Cl)cc3[nH]2)c1`, the inhibition (Thailand/16681/1984, Concentration 99.5 uM, Number of replicates 2.0, Standard deviation 7.963520922762683 %) came to 14.4% and the inhibition (Thailand/16681/1984, Concentration 295.6 uM, Number of replicates 2.0, Standard deviation 58.7613445679075 %) was 56.6%.

As for `N#Cc1cccc(-c2nc3c(C(=O)NCc4ccccc4)cc(Cl)cc3[nH]2)c1`, the inhibition is -4.99% (Thailand/16681/1984, Concentration 99.5 uM, Number of replicates 2.0, Standard deviation 0.16663009439873022 %) and 8.64% (Thailand/16681/1984, Concentration 295.6 uM, Number of replicates 2.0, Standard deviation 26.28702583112172 %).

With `CC(C)NC(=O)[C@H](Nc1ccc2c(c1)CNC2)c1cc(Cl)cc2[nH]c(-c3ccccc3)nc12`, the inhibition by setting is: (Thailand/16681/1984, Concentration 99.5 uM, Number of replicates 2.0, Standard deviation 1.6408381783405366 %) 91.5%; (Thailand/16681/1984, Concentration 295.6 uM, Number of replicates 2.0, Standard deviation 0.018514941963441705 %) 97.4%.

Consider `CCc1ccc(-c2nc3c(C(=O)Nc4ccc5c(c4)CNC5)cc(Cl)cc3[nH]2)cc1`, for which the inhibition (Thailand/16681/1984, Concentration 99.5 uM, Number of replicates 2.0, Standard deviation 0.07636874080258764 %) was 91.5% and the inhibition (Thailand/16681/1984, Concentration 295.6 uM, Number of replicates 2.0, Standard deviation 0.5542721932424032 %) was determined as 83.9%.

As for `N#Cc1cccc(-c2nc3c(C(=O)NCc4cccnc4)cc(Cl)cc3[nH]2)c1`, the inhibition was found to be 6.57% (Thailand/16681/1984, Concentration 99.5 uM, Number of replicates 2.0, Standard deviation 2.321247122631555 %) and 38.2% (Thailand/16681/1984, Concentration 295.6 uM, Number of replicates 2.0, Standard deviation 6.98688470817418 %).

For the molecule `N#Cc1cccc(-c2nc3c(C(=O)Nc4cccnc4)cc(Cl)cc3[nH]2)c1`, the inhibition (Thailand/16681/1984, Concentration 99.5 uM, Number of replicates 2.0, Standard deviation 0.04165727071859149 %) came to 7.45% and the inhibition (Thailand/16681/1984, Concentration 295.6 uM, Number of replicates 2.0, Standard deviation 4.418006643102565 %) was 20.3%.

Regarding `O=C(Nc1ccc2c(c1)CNC2)c1cc(Cl)cc2[nH]c(-c3cc(C4CC4)[nH]n3)nc12`, the inhibition by setting is: (Thailand/16681/1984, Concentration 99.5 uM, Number of replicates 2.0, Standard deviation 0.13306805316732315 %) 94.6%; (Thailand/16681/1984, Concentration 295.6 uM, Number of replicates 2.0, Standard deviation 0.23606011523727233 %) 88.6%.

Turning to `CCc1ccc(-c2ccccc2C(=O)Nc2cnn(C)c2)c(F)c1`, the inhibition was -0.985% (Thailand/16681/1984, Concentration 49.5 uM, Number of replicates 2.0, Standard deviation 0.8455770066617545 %); -0.538% (Thailand/16681/1984, Concentration 99.01 uM, Number of replicates 2.0, Standard deviation 1.2261793384720772 %); 0.736% (Thailand/16681/1984, Concentration 198.0 uM, Number of replicates 2.0, Standard deviation 2.01798052784263 %).
